# In PubChem BioAssay (Tox21):
# “And” between values parts separate entries of the source, which are not always exact repeats. Equal values may be shown once. Inconclusive results are not listed. A call without a number means that no potency is given here. Some compounds were tested as several samples or in several runs, with calls that do not always agree. The source made the active and inactive calls. The call rests on the fitted dose curve; in most records, active means well fitted cell-killing curve with a large enough effect in the repeat runs; inconclusive means weak or mixed curves, or effect the other way; inactive means no such curve, though single readings can be large or run the other way.
# Assay: qHTS assay for identifying genotoxic compounds that show differential cytotoxicity against isogenic chicken DT40 cell lines with known DNA damage response pathways - wild type cell line (AID 743012); further: nearly all actives have a fitted effect of over 60% in size
# Settings: DT40 wild type chicken cells viability, CellTiter-Glo, 40 h; series mostly up to 68.4 µM; activity change, negative = cytotoxicity: at the top concentration
# Excerpt: U.S. Tox21 Program National Center for Advancing Translational Sciences [NCATS] NIH Chemical Genomics Center [NCGC] U.S. Environmental Protection Agency [EPA] National Institutes of Environmental Health Sciences [NIEHS] National Toxicology Program [NTP] U.S. Food and Drug Administration [FDA] Tox21 Assay Overview: DNA repair pathways play a critical role in cellular homeostasis by repairing DNA damage induced by endogenous processes and xenobiotics. Isogenic chicken DT40 cell lines deficient in different DNA repair pathways can be used to identify genotoxic compounds and aid in characterizing the nature of the DNA damage induced. Two DNA repair-deficient cell lines with disrupted genes, Rad54/Ku70 or Rev3, were used to screen the Tox21 10K compound library. Possible genotoxicity was based on the presence of a significant increase in cytotoxicity in one or more of the DNA repair-deficient cell lines compared to that observed in the parental DNA repair-proficient cell line. CellTiter Glo viability assay (Promega, Madison, WI) was used to measure cell viability in these cells after compound treatment. This assay includes the data from the wild type cell line.
# Tox21 Assay Protocol Summary: 300 DT40 wild type cells in 5 uL/well were dispensed into white, solid-bottom 1536-well plates using a Multidrop Combi (ThermoFisher Scientific, Waltham, MA) dispenser. After the assay plates were incubated at 37 C/5% CO2 for approximately 0.5 hour, 23 nL of compounds dissolved in DMSO, positive controls or DMSO only was transferred into the assay plate by a pintool work station (Kalypsys, San Diego, CA). The assay plates were incubated at 37 C/5% CO2 for 40 hours. After 5 uL per well of CellTiter-Glo reagent was added into each well of the assay plates, the plates were incubated for 30 min at room temperature and the luminescence intensity of the plates was measured using a ViewLux (PerkinElmer, Shelton, CT) plate reader.
# Potency means the concentration at half of the fitted maximal effect.
SMILES,Potency,"activity change, negative = cytotoxicity"
C[C@]12CC[C@@H]3c4ccc(O)cc4C[C@@H](CCCCCCCCCS(=O)CCCC(F)(F)C(F)(F)F)[C@H]3[C@@H]1CC[C@@H]2O (stereo not given in full),8.41 µM (active),
NC(=O)N1c2ccccc2C=Cc2ccccc21,inactive and 30.6 µM (active),
CCCCCCCCCCCCCC(=O)OC(C)C,inactive,
C1CNCCN1,inactive,
CC(C)Cc1ccc(C(C)C(=O)O)cc1 (stereo not given),inactive,
O=c1cc[nH]c(=O)[nH]1,inactive,
COc1ccc(C(=O)c2ccccc2)c(O)c1,,0.69% (inactive)
CC(C)=CCC/C(C)=C/CO,inactive,
Cc1cnc(NC(=O)C2=C(O)c3ccccc3S(=O)(=O)N2C)s1,26.6 µM (active) and inactive and 6.86 µM (active),
CC(=O)OC/C=C(C)/C=C/C=C(C)/C=C/C1=C(C)CCCC1(C)C,61.1 µM (active),
CN(C)C=O,inactive,
CCCCCCCCOc1ccc(C(=O)c2ccccc2)c(O)c1,inactive,
COc1ccccc1NC(=O)CC(C)=O,inactive,
C=C(C)OC(C)=O,inactive,
Cc1c(N(C)C)c(=O)n(-c2ccccc2)n1C,inactive,
CC(=O)/C=C/C1=C(C)CCCC1(C)C,inactive,
CC(C)CC(C)CC(O)CC(C)C (stereo not given),inactive,
N[C@@H](Cc1c[nH]c2ccccc12)C(=O)O,,6.59% (inactive)
CC1=C(/C=C/C(C)=C/C=C/C(C)=C/C(=O)O)C(C)(C)CCC1,33.5 µM (active) and 54.4 µM (active),
CCCCC/C(C=O)=C\c1ccccc1,inactive,

SMILES,Potency,"activity change, negative = cytotoxicity"
CN/C(=C\[N+](=O)[O-])NCCSCc1ccc(CN(C)C)o1,inactive,
COc1cc(O)c(C(=O)c2ccccc2)cc1S(=O)(=O)O,inactive,
O=c1c(-c2ccc(O)cc2)coc2cc(O)cc(O)c12,11.9 µM (active) and 30.6 µM (active),
O=C1CCCCCN1,inactive,
COc1cc(C=O)ccc1O,inactive,
CCCCCCCC(=O)OCC(O)CO (stereo not given),inactive,
C[C@]12C=CC(=O)C=C1CC[C@@H]1[C@@H]2C(=O)C[C@@]2(C)[C@H]1CC[C@]2(O)C(=O)CO,,-3.52% (inactive)
CCCCOCCOCCSC#N,,0.387% (inactive)
COCC(C)N (stereo not given),,3.45% (inactive)
CC1=NN(c2ccccc2)C(=O)C1,inactive,
Cc1cccc2ccccc12,inactive,
O=C(O)CCCCC1CCSS1 (stereo not given),inactive,
CCn1cc(C(=O)O)c(=O)c2ccc(C)nc21,inactive,
NC(=O)NO,,3.37% (inactive)
c1ccc2[nH]c(-c3cscn3)nc2c1,inactive and 69 µM (active),
CCCCNC(=O)NS(=O)(=O)c1ccc(N)cc1,inactive,
CCN1CCCC1=O,inactive,
Nc1ccc(N=Nc2ccccc2)c(N)n1,4.22 µM (active) and 61.1 µM (active),
N[C@@H](Cc1c[nH]c2ccc(O)cc12)C(=O)O,inactive,
C=CCOC(=O)CC(C)C,inactive,
